The text below walks through data of PubChem BioAssay.

Several values for one entry are separate records, joined by “and”; a condition that tells them apart may be missing. Equal entries are not always repeated.

The test system of this experiment is Sam68 (KHDRBS1). Put plainly: compounds binding KHDRBS1 protein – biochemical, small-molecule microarray, 635 nm fluorescence, primary screen (AID 1125).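 Note: score merges 667 nm channel intensity with signal to noise over triplicate slides.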 The conditions noted are these: higher = more signal.
With `C=CCN(C(=O)C(c1cccs1)N(C(=O)/C=C\C(=O)O)c1ccc(CCO)cc1)c1ccc(OC)cc1` (configuration not stated), the composite z-score was -1.79 and -2.22.
To `CO[C@@H]1COC(=O)CC=C[C@H](C)COC(=O)[C@H](C)NC(=O)CC=C[C@H]1C` belongs 0.548; to `CCOC(=O)c1ccc(NC(=O)O[C@H]2[C@H](OC(=O)Nc3ccccc3)[C@@H](OC(=O)Nc3ccccc3)[C@@H](OC)O[C@@H]2CO)cc1`, 1.31; to `COC(=O)C1=C(C)N(Cc2ccccc2)C2=C(C(=O)c3ccccc3)[C@H](c3ccccc3)[C@@](O)(C(=O)OC)C(=O)N2[C@@H]1c1ccccc1`, 0.928 and 0.821.
Then `C[C@@]1([C@@H](NC(=O)Cc2ccccc2)c2ccc(-c3ccccc3)cc2)C[C@H]1C1CCCCC1`, with 0.158 and 0.69 and 1.33; and `CC(CO)N1C(=O)[C@@H]2C3C(=O)OCCC=C[C@H]3OC23C=CCN(CCN2CCOCC2)C(=O)[C@@H]13` (some centres not stated), with -0.495 and 1.14.
As to `C=C[C@H](C)[C@H](O)c1ccc(O)c2ccccc12`, the composite z-score is -0.512 and -0.791.
Then `C=CCN(CCCC)C(=O)C(c1cccs1)N(C(=O)/C=C\C(=O)O)c1c(Cl)cccc1CO` (configuration not stated), with -0.843 and -1.73; and `C#CCCCON=C1C[C@@H](O)[C@@H](O)[C@@H]2[C@@H]3C(=O)N(C4CCCCC4)C(=O)[C@@H]3CC[C@H]12`, with 0.866.
Compound `Cc1ccc(S(=O)(=O)N[C@H]2COC(=O)[C@@H](C)COC(=O)[C@H](C)NC(=O)CC=C[C@H]2C)cc1` yielded a composite z-score of 0.122.
With `C=CCN(C(=O)C1N(CCOCCO)C(=O)C2C(C(=O)O)C3C=CC21O3)C(C)(C)C` (configuration not stated), the composite z-score was -1.29 and -0.941.
With `C=CCN(CCCC)C(=O)C1N(CCOCCO)C(=O)C2C(C(=O)O)C3C=CC21O3` (configuration not stated), the composite z-score is -1.11 and -1.43.
